The nature of experiment [1]: qHTS assay for small molecule agonists of the p53 signaling pathway (AID 651631; calls by dose curve; note: nearly all actives have a fitted effect of over 15% in size). An outline of the steps:
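Fluorescence intensity from cleaved LiveBLAzer B/G substrate (2 h, room temperature) served as the signal. Beforehand, HCT-116 reporter cells bearing p53 response elements were treated 16 h at 37 °C with DMSO-dissolved compounds.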
(qHTS replaces the single test concentration by a dilution series.)

A short description of experiment [2]: qHTS assay for small molecules that induce genotoxicity in human embryonic kidney cells expressing luciferase-tagged ATAD5 (AID 651632). Note: nearly all actives have a fitted effect of over 15% in size. An outline of the steps:
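Cells were seeded at 2,000 per well, dosed with compound, and incubated 16 hr at 37C in 5% CO2. Luciferase activity was then quantified after a 30 min room-temperature incubation with Amplite.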

Experiment [3] in a line: qHTS assay for small molecule agonists of the p53 signaling pathway - cell viability (AID 651633; calls by dose curve;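 note: p53RE-bla HCT reporter cells with a stable beta-lactamase p53 reporter; series mostly up to about 83 µM; nearly all actives have a fitted effect of over 30% in size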). An outline of the steps:
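p53RE-bla cells, seeded at 4,000 per well and rested 5 h at 37 C/5% CO2, received compounds in DMSO for 16 h at 37 C. CellTiter-Glo was then added, and luminescence was read after 30 min at room temperature to gauge cytotoxicity.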

A short description of experiment [4]: qHTS assay for small molecules that induce genotoxicity in human embryonic kidney cells expressing luciferase-tagged ATAD5 - cell viability (AID 651634; calls by dose curve; note: nearly all actives have a fitted effect of over 25% in size). An outline of the steps:
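Cells (HEK293T, luciferase-tagged ATAD5) are seeded at 2,000 per well, dosed with compound or DMSO vehicle, and incubated 15.5 hr at 37C and 5% CO2. CellTiter-Fluor is added for 30 min before fluorescence is measured.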

Experiment [5] in a line: qHTS assay for small molecule disruptors of the mitochondrial membrane potential - cell viability (AID 720634; calls by dose curve;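 note: human HepG2 liver cancer cells; series mostly up to about 83 µM; nearly all actives have a fitted effect of over 20% in size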). Summed up:
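Cytotoxicity was measured by ATP quantitation in HepG2 wells that had first been treated with compound for 1 hr and stained with m-MPI dye; CellTiter-Glo incubation was 30 min at room temperature.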

A short description of experiment [6]: qHTS assay for small molecule disruptors of the mitochondrial membrane potential (AID 720635). Summed up: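 HepG2 cells (2,000/well) attached overnight at 37C, then took compound for 1 hr at 37C, 5% CO2. Mito-MPS dye was added for 30 min; fluorescence was read at 490/535 nm (monomers) and 540/590 nm (aggregates).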
Experiment [7] can be described thus: qHTS assay to test for compound auto fluorescence at 590 nm (red) in HepG2 cells (AID 720674). An outline of the steps: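 Intrinsic compound fluorescence in the red window (Ex/Em 540/590 nm) is measured in attached HepG2 cells exposed for 1 hr, DMSO vehicle as baseline, benchmarked to Rose Bengal sodium.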
Experiment [8] can be described thus: qHTS assay to test for compound auto fluorescence at 535 nm (green) in HepG2 cells (AID 720675).
Experiment [9] is described as follows: qHTS assay to test for compound auto fluorescence at 460 nm (blue) in HEK293 cells (AID 720678). An outline of the steps:
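Auto fluorescence in the blue band was quantified as triamterene equivalency. HEK293 cells were seeded at 2,000/well, dosed after a 4-5 hr attachment, and kept overnight at 37C before the 405/460 nm reading.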

Experiment [10] is described as follows: qHTS assay to test for compound auto fluorescence at 590 nm (red) in HEK293 cells (AID 720679). An outline of the steps:
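Autofluorescence equivalency to Rose Bengal sodium, 540/590nm, in HEK293 cells exposed overnight to 23 nL compound per well.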

A short description of experiment [11]: qHTS assay to test for compound auto fluorescence at 535 nm (green) in HEK293 cells (AID 720680).
The nature of experiment [12]: qHTS assay to test for compound auto fluorescence at 460 nm (blue) in HEK293 cell free culture (AID 720681). Summed up:
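Test compounds were pinned into cell-free culture medium (DMEM with 10% FBS) and fluorescence was read directly at Ex/Em 405/460 nm. Signals were expressed as fluorescence equivalents of triamterene, with DMSO vehicle as control.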

Experiment [13] in a line: qHTS assay to test for compound auto fluorescence at 535 nm (green) in HEK293 cell free culture (AID 720682). An outline of the steps: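 Intrinsic compound fluorescence is measured in culture medium containing 10% FBS, with excitation at 485 nm and detection at 535 nm, referenced to fluorescein.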
Experiment [14] can be described thus: qHTS assay to test for compound auto fluorescence at 590 nm (red) in HEK293 cell free culture (AID 720683). Summed up:
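Tox21 10K library compounds were pinned into cell-free DMEM with 10% FBS and fluorescence was read at excitation 540 nm. Activity is expressed as Rose Bengal sodium equivalency.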

A short description of experiment [15]: qHTS assay to test for compound auto fluorescence at 590 nm (red) in HepG2 cell free culture (AID 720684). An outline of the steps: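 Ex 540 / Em 590 nm read of compound in cell-free MEM (10% FBS). Rose Bengal sodium reference.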
Experiment [16] is described as follows: qHTS assay to test for compound auto fluorescence at 460 nm (blue) in HepG2 cell free culture (AID 720685). Summed up:
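Cell-free plates of MEM plus 10% FBS received 23 nL compound or DMSO vehicle; blue-channel (405/460 nm) intensity scored against triamterene as reference fluorophore.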

Experiment [17] in a line: qHTS assay to test for compound auto fluorescence at 535 nm (green) in HepG2 cell free culture (AID 720686).
Experiment [18] is described as follows: qHTS assay to test for compound auto fluorescence at 460 nm (blue) in HepG2 cells (AID 720687). Summed up:
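Cells (2,000/well in MEM with 10% FBS) attached overnight at 37 C, then were exposed to compound or DMSO for 1 hr at 37 C, 5% CO2. Fluorescence read at Ex/Em 405/460 nm, expressed as triamterene-equivalent signal.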

For experiment [19], the target named is Glucocorticoid receptor (Homo sapiens) (UniProt P04150). Put plainly: qHTS assay to identify small molecule antagonists of the glucocorticoid receptor (GR) signaling pathway (AID 720692; active = well fitted inhibition curve with a large enough effect in the signal ratio in the repeat runs, not every such curve was filed as active; the % refers to the signal ratio; note: potency is the fitted concentration of half-maximal effect). An outline of the steps: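 Antagonism was scored as loss of dexamethasone-driven (5 nM final) reporter signal in HeLa cells bearing a glucocorticoid response element–beta-lactamase construct, after 18 h compound exposure at 37 C and 2 h FRET substrate loading.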
Glucocorticoid receptor (Homo sapiens), sequence (P04150 whole entry, looked up): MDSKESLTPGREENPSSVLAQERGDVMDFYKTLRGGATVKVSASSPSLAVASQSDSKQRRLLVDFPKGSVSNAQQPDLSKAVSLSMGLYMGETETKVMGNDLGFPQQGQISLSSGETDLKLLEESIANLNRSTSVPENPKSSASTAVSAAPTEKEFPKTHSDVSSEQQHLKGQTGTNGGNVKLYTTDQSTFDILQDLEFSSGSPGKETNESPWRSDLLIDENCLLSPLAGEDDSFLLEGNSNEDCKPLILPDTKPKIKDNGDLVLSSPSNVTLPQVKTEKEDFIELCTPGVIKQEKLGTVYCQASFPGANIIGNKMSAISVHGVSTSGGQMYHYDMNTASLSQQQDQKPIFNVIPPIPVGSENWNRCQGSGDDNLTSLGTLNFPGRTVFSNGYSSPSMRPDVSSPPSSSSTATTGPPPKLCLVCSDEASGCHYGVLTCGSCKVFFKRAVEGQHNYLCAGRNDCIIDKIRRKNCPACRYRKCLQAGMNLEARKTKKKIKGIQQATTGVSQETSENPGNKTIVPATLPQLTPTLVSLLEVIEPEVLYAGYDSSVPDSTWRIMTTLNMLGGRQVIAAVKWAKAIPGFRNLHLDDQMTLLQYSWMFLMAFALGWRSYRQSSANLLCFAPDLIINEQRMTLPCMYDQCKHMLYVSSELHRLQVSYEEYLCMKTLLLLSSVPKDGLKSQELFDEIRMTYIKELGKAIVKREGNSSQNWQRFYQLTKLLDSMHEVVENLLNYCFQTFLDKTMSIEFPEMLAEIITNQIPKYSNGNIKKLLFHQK

The target is the same in experiment [20]. Briefly: qHTS assay to identify small molecule agonists of the glucocorticoid receptor (GR) signaling pathway (AID 720691; active = well fitted activation curve with a large enough effect in the signal ratio in the repeat runs, not every such curve was filed as active; the % refers to the signal ratio). Summed up: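 Steps: seed GR-bla HeLa cells, incubate 4 h at 37 C/5% CO2; pin-transfer DMSO-dissolved compounds; incubate 18 h at 37 C; add LiveBLAzer B/G FRET substrate; after 2 h at room temperature, measure fluorescence.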

Records with an inconclusive call do not appear. Activity calls are given as the source filed them. Unless noted, calls come from the whole dose curve; as a rule, active = well fitted curve in the direction sought with a large enough effect in the repeat runs; inconclusive = weak or mixed curves; inactive = no such curve, though single readings can be large; an effect the other way counts as inactive or inconclusive.

With `C[N+](C)(C)CCOC(=O)C(O)(c1ccccc1)c1ccccc1`, the Potency entry in [1], in [2], in experiment [3], in [4], in experiment [5] and in experiment [6] was “inactive” in each case. Moreover, the result in experiment [7], in experiment [8], in experiment [9], in [10], in experiment [11] and in experiment [12] was inactive. The compound was called inactive in experiment [13], in [14], in experiment [15], in experiment [16], in experiment [17] and in experiment [18].
On to `CN1CC[C@]23c4c5ccc(O)c4O[C@H]2[C@@H](O)CC[C@H]3[C@H]1C5`, for which the Potency entry in experiment [1], in [2], in experiment [3], in experiment [4], in experiment [5] and in experiment [6] was “inactive” throughout. In addition, in [19], the Potency entry is “inactive”. In addition, the outcome in experiment [7], in experiment [8], in experiment [10], in [11], in [12] and in [13] was inactive. For the same compound, the result in experiment [14], in [15], in experiment [16], in experiment [17] and in [18] was inactive.
Turning to `C1CCNCC1`, the Potency result in experiment [1], in experiment [2], in experiment [3], in experiment [4], in experiment [5] and in [6] was “inactive” in each case. Also, the call in experiment [7], in experiment [8], in experiment [10], in experiment [11], in [12] and in experiment [13] was inactive. Moreover, the result in [14], in [15], in experiment [16], in [17] and in experiment [18] was inactive.
With `CC(C)(c1ccccc1)c1cc(-n2nc3ccccc3n2)c(O)c(C(C)(C)c2ccccc2)c1`, the Potency entry in [1], in experiment [2], in experiment [3], in experiment [4], in experiment [5] and in experiment [19] was “inactive” in each case. Also, the result in [7], in [8], in experiment [9], in [10], in experiment [11] and in experiment [12] was inactive. Further, the result in [13], in [14], in [15], in experiment [16], in [17] and in experiment [18] was inactive.
Turning to `C[C@]12CC[C@H]3[C@@H](CCC4=CC(=O)CC[C@@H]43)[C@@H]1CC[C@@H]2OC(=O)CCc1ccccc1`, the Potency entry in [1], in [2], in experiment [3], in [4], in experiment [5] and in [6] was “inactive” in each case. Besides, the outcome in experiment [7], in experiment [8], in experiment [9], in [10], in experiment [11] and in [12] was inactive. The outcome in [13], in [14], in experiment [15], in experiment [16], in experiment [17] and in [18] was inactive. The Potency in experiment [19] is 6.74 µM (active).
As for `CN(C)N`, the Potency result in [1], in experiment [2], in experiment [3], in experiment [4], in [5] and in experiment [6] was “inactive” throughout. In addition, the Potency entry in experiment [20] and in experiment [19] was “inactive” each time. For the same compound, the call in [8], in experiment [10], in [11], in [12], in experiment [13] and in experiment [14] was inactive. The compound was classed as inactive in experiment [16], in experiment [17] and in [18].
For `CCOP(=S)(OCC)SCSc1cc(Cl)ccc1Cl`, the Potency result in experiment [1], in experiment [2], in experiment [3], in experiment [4], in [5] and in experiment [20] was “inactive” in each case. Also, the call in experiment [7], in experiment [8], in experiment [9], in experiment [10], in experiment [11] and in [12] was inactive. For the same compound, the compound was classed as inactive in experiment [13], in experiment [14], in [15], in [16], in [17] and in experiment [18].
For `CCCCCCCCCCCCN(C)C`, the Potency result in experiment [1], in [2], in [3], in experiment [4], in [5] and in [20] was “inactive” in each case. The Potency entry in [19] is “inactive”. The result in experiment [7], in experiment [8], in experiment [9], in experiment [10], in [11] and in experiment [12] was inactive. The compound was classed as inactive in experiment [13], in experiment [14], in experiment [15], in experiment [16], in experiment [17] and in experiment [18].

For the origin of these results see PubChem BioAssay (Tox21).
